Rv3671c inh: Rv3671c (M. tuberculosis) protease inhibition. P9WHR9. inhibition, % at 5.96 µM. 0.048% of 320,000 active; in the data active = inhibition above about 38%;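 note: extracellular domain of Rv3671c used as enzyme; 0% = enzyme with DMSO and 100% = no enzyme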
Mtb bLac sens: beta-lactam sensitization of Mtb H37Rv; M. tuberculosis H37Rv growth with meropenem, percent inhibition; 0.27% of 330,000 active; AID 434955; inhibition, % at 25 µM; call rule not given here;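 note: growth measured after seven days incubation then overnight dye step; 0% = bacteria only wells and 100% = bacteria with antibiotic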
GDH-TPI inh: counter-screen for M. tuberculosis FBA inhibitors: GDH-TPI coupled enzymes; inhibition, % at 4.8 µM; GDH-TPI coupled enzyme counterscreen, NADH absorbance; 1.2% of 360,000 active; in the data active = inhibition above about 30%;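 note: 0% = DMSO wells and 100% = wells lacking the enzyme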
RecA intein inh: Mtb RecA intein splicing inhibition; P9WHJ3; cell-free RecA intein splicing, fluorescence; inhibition, % (test concentration not listed); 0.75% of 290,000 active; AID 2221; in the data active = inhibition above about 30%; inconclusive = no clear call, values can overlap the other calls;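 note: 0% = vehicle wells and 100% = reference inhibitor control wells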
Mtb UGM inh: blocks M. tuberculosis UGM enzyme; purified UGM, fluorescence polarization probe displacement; 0.06% of 320,000 active; inhibition, % at 10 µM; in the data active = inhibition above about 10%, passing the limit was not always enough; inconclusive = no clear call, values can overlap the other calls
FBA Mtb inh: inhibits M. tuberculosis FBA enzyme | P9WQA3 | purified M. tuberculosis FBA, fluorescence read-out | inhibition, % at 1 µM | 2.3% of 360,000 active | AID 588726; in the data active = inhibition above about 27%;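 note: 0% = vehicle and 100% = reference inhibitor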
Target sequence (P9WQA3 whole entry, looked up): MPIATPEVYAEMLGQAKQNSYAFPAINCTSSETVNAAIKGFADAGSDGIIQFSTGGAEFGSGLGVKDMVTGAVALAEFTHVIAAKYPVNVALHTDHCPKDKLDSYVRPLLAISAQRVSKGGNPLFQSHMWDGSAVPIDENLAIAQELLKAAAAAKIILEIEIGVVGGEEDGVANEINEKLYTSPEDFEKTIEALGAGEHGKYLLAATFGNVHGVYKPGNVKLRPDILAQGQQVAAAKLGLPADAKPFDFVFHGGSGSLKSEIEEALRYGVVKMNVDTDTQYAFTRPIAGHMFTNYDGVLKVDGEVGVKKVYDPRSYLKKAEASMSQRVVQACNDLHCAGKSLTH
* hit, by the source's call; ? = inconclusive; . = no result given; + = active, no number. Compounds with a hit are over-represented: about 4% of the library has one in this group of screens.

SMILES | Rv3671c inh | Mtb bLac sens | GDH-TPI inh | RecA intein inh | Mtb UGM inh | FBA Mtb inh
CCCc1cc(=O)oc2cc(OCC(=O)N3CC[C@@]4(O)CCCC[C@H]4C3)ccc12 | . | . | 12 | . | . | 24
O=c1oc2ccccc2cc1-c1cn2ccccc2n1 | -6 | 6 | 30 | . | -2 | 4
COc1ccccc1/C=N/NC(=O)c1cc2c(OC)c(OC)ccc2[nH]1 | . | 5 | 34* | -4 | -2 | -2
S=C(c1ccc(-c2cccc(Cl)c2)o1)N1CCOCC1 | -7 | 1 | 25 | 8 | 1 | -3
O=C(CCN1C(=O)S/C(=C\c2ccccc2)C1=O)Nc1ccc(O)cc1C(=O)O | -3 | 2 | 38* | -7 | 2 | -2
COC(=O)c1nc2nc(C)cc(C(F)(F)F)n2n1 | 5 | -10 | -2 | -1 | 2 | -3
COc1ccc(-c2cn3cccnc3n2)cc1NC(=O)C(C)C | 1 | 0 | 34* | -4 | 0 | 25
O=C(O)c1nc(Cl)c(Cl)c(N/N=C/c2ccccc2C(F)(F)F)c1Cl | -1 | 7 | 31* | 5 | -4 | -2
CC(=O)Nc1c(Cl)cnn(-c2ccccc2)c1=O | -3 | -7 | 43* | 1 | 0 | 1
CCC(=O)Nc1cccc(-c2cc3ccccc3oc2=O)c1 | -11 | -5 | 23 | -1 | 2 | 1
Cc1c(CC(=O)NCC(C)C)c(=O)oc2cc3c(cc12)CCC(C)(C)O3 | -7 | 4 | 16 | 0 | -3 | 140*
CCOc1ccccc1Nc1cc2n(c(=O)n1)CCc1cc(OC)c(OC)cc1-2 | -4 | -1 | 34* | 0 | -1 | -2
O=C(c1cccc(S(=O)(=O)N2CCN(c3ccc(F)cc3)CC2)c1)N1CCN(c2ccccc2O)CC1 | . | . | 1 | . | . | 2
Cc1cccc(-n2c(O)c(C=Nc3ccccc3-c3n[nH]c(=S)[nH]c3=O)c3ccccc3c2=O)n1 | 11 | -1 | 37* | -2 | 1 | 5
COc1cc(NC(=O)COc2ccccc2[N+](=O)[O-])ccc1NC(=O)c1cccs1 | . | . | 41* | -2 | . | 0
Cc1nc2ccccc2c(=O)n1-c1ccc(F)c(NS(=O)(=O)c2ccccc2F)c1 | -7 | -8 | 4 | 0 | 0 | -1
Cc1c(OCC(=O)NC(Cc2ccc(Cl)cc2)C(=O)O)ccc2c1oc(=O)c1ccccc12 (stereo unspecified) | 0 | -4 | 16 | 18 | 2 | 17
CC1(C)CC(=O)c2cc(OCC(=O)N3CCN(Cc4ccccc4)CC3)ccc2O1 | 17 | -13 | 4 | -10 | 1 | 7
COc1ccc(Cn2c(N)c(C(=O)NCc3ccco3)c3nc4ccccc4nc32)cc1OC | -106 | 60 | 18 | . | 0 | 3
COc1ccc(C(=O)CC(=O)c2ccccc2O)cc1 | 0 | 11 | 4 | . | 0 | 171*
COCc1cc(CN2CCCC(C(=O)Nc3ccc(-c4ccco4)cc3)C2)ccc1OC (stereo unspecified) | -8 | 96 | -1 | 5 | 1 | 0
COc1cccc(-c2csc(NC(=O)Oc3ccccc3)n2)c1 | -1 | -8 | 4 | 2 | 0 | 1
O=C(/C=C\Nc1ccc(Br)cc1)c1cccnc1 | 4 | 9 | 35* | -12 | -3 | -6
O=C(Cc1ccc(Cl)cc1)OCC(=O)N1CCCCCC1 | -6 | 5 | 5 | . | 0 | 2
COc1cc(/C=N/NC(=O)c2nnn(-c3nonc3N)c2C)ccc1OCc1ccc(Cl)cc1 | . | . | 0 | . | . | -4
SMILES | Rv3671c inh | Mtb bLac sens | GDH-TPI inh | RecA intein inh | Mtb UGM inh | FBA Mtb inh
COc1cc(/C=N/Nc2nc(C)cc(C)n2)ccc1O | . | . | 36* | . | . | -2
Oc1ccc(/C=N/Nc2nn3cnnc3c3ccccc23)cc1 | 2 | -4 | 16 | -6 | 1 | -3
CC(C)(C)OC(=O)C[C@H]1C/C=C\C[C@@H](CC(=O)N(CCO)Cc2ccccc2)C(=O)N2CCC[C@H]2COC1=O | 4 | -10 | 2 | . | -1 | 2
O=C(O)CC1S/C(=N/N=C/C=C/c2ccccc2)NC1=O (stereo unspecified) | 2 | 7 | 50* | -1 | 3 | -2
COc1ccc(-c2nc3ccc(Cl)cn3c2NC2CCCCC2)cc1SC1CCCCC1 | 2 | 78 | 24 | . | . | 1
CCSc1n[nH]c2nc3c(c(=O)n12)C1(CCCCC1)Cc1ccccc1-3 | 4 | 0 | 15 | -14 | 3 | 5
CC1(Cc2ccc(Cl)cc2)C(=O)Nc2c(Cl)ccc(Cl)c21 (stereo unspecified) | . | . | -4 | . | . | 2
Cn1c(=O)c2cc(NC(=O)Nc3ccccc3)ccc2n1Cc1ccccc1 | . | . | 4 | . | . | 142*
CCc1ccc(CN2CCN(C(=O)Cc3ccccc3)CC2)cc1 | 8 | -7 | -6 | 0 | -1 | -1
O=C(C[n+]1cccc(O)c1)NCc1ccc(Cl)cc1 | -1 | 4 | 20 | -2 | 0 | 0
COc1ccccc1NS(=O)(=O)c1cc(N)ccc1N1CCCC1 | 3 | 1 | 5 | . | 23* | 2
CC(=O)N1CCc2c(sc(NC(=O)C3CCCCC3)c2C(N)=O)C1 | -2 | -5 | 18 | 7 | 1 | 8
COc1ccc(Br)cc1[C@H]1[C@@H]2C=CCC[C@@]2(C)C(=O)N1Cc1ccccc1 | -2 | 3 | 10 | 32* | 1 | 6
O=C(N/N=C\c1ccc(O)c([N+](=O)[O-])c1)c1ccccc1-n1cccc1 | -9 | 0 | 46* | -2 | 1 | -12
Cc1cc(=O)c2ccccc2s1 | -8 | 1 | 32* | 1 | 1 | -3
COCCN1C=C(C(=O)OC)C(c2ccc(Cl)cc2)C(C(=O)OC)=C1 | 7 | -8 | 9 | -50 | -2 | +
CCN1CCN(C(=O)c2cc3c(s2)-c2ccccc2S(=O)(=O)C3)CC1 | -4 | 3 | 12 | -4 | 4 | -1
COCCOC(=O)c1c(N)n(Cc2ccco2)c2nc3ccccc3nc12 | 1 | 38 | 30 | -135 | 1 | 150*
Cc1cccc(C)c1N(CC(=O)NCc1ccccc1)C(=O)c1csnn1 | 1 | 4 | 2 | . | 0 | 0
O=C(Cc1ccc2cccnc2c1)c1ccc(O)cc1O | -4 | 14 | 52* | -1 | -2 | -3
Cc1nc2ccccc2c2c1C(=O)N(c1cccc(C(=O)O)c1)C2=O | 1 | 6 | -8 | 45* | -1 | 8
CCn1c(=O)c2cc(C(=O)NCCC(C)C)sc2c2ccccc21 | -4 | 6 | 6 | 2 | -4 | 8
COc1ccc(-c2cc(=O)c3c(O)cc(OC4OC(COC5OC(C)C(O)C(O)C5O)C(O)C(O)C4O)cc3o2)cc1O (stereo unspecified) | 3 | -2 | 42* | -3 | -3 | 3
COc1cc(C#Cc2c(-c3cncn3C)n(C)c3ccc(-c4ccc5[nH]ccc5c4)cc23)cc(OC)c1 | -5 | 99 | 13 | . | 4 | 46*
Nc1ccc2nc(-c3cccc(-c4nc5ccc(N)cc5[nH]4)c3)[nH]c2c1 | 25 | -9 | 27 | 10 | -1 | 0
O=C(NCC1CCCO1)C(=O)N/N=C/c1ccc(O)c(Cl)c1 (stereo unspecified) | 5 | -4 | 55* | -1 | -1 | 3
CC(CN1C(C)CCCC1C)OC(=O)c1cccc(Br)c1 (stereo unspecified) | 3 | 3 | -9 | -1 | 2 | 3

Source: PubChem BioAssay (several laboratories)
